Legend:
[1] = system: Vero E6 infected with SARS-CoV-2; assay: morphology score (similarity to uninfected cells); higher = more like uninfected cells; settings: 24 h
[2] = system: Vero E6 infected with SARS-CoV-2; assay: SARS-CoV-2 infection rate relative to infected DMSO; higher = more infection, active = 60 or less; settings: 24 h
[3] = system: Vero E6 infected with SARS-CoV-2; assay: inhibition of SARS-CoV-2 cytopathic effect; higher = more antiviral protection, active = above 15; settings: 48 h

NS(=O)(=O)NCc1csc2ccccc12 (10 µM)
inactive: SARS-CoV-2 infection rate [2] 87.5%
0.212: morphology score [1]

OC(CCCN1CCN(c2ncc(F)cn2)CC1)c1ccc(F)cc1 (centres undefined)
inactive: inhibition of SARS-CoV-2 cytopathic effect ([3]; 1 nM) -3.3% | inhibition of SARS-CoV-2 cytopathic effect ([3]; 8.33 nM) -0.94% | inhibition of SARS-CoV-2 cytopathic effect ([3]; 100 nM) 3.34% | inhibition of SARS-CoV-2 cytopathic effect ([3]; 833.33 nM) 4.34% | inhibition of SARS-CoV-2 cytopathic effect ([3]; 10000 nM) 0.33%

Nc1ccc(C(=O)Nc2cccc(-c3nc(N4CCOCC4)c4oc5ncccc5c4n3)c2)cn1
active: inhibition of SARS-CoV-2 cytopathic effect ([3]; 10000 nM) 20.4%
inactive: inhibition of SARS-CoV-2 cytopathic effect ([3]; 1 nM) -0.93% | inhibition of SARS-CoV-2 cytopathic effect ([3]; 8.33 nM) -2.3% | inhibition of SARS-CoV-2 cytopathic effect ([3]; 100 nM) -2.43% | inhibition of SARS-CoV-2 cytopathic effect ([3]; 833.33 nM) 0%

Cc1ncc([N+](=O)[O-])n1CCO [metronidazole] (10 µM)
-0.0912: morphology score [1]
inactive: SARS-CoV-2 infection rate [2] 118%

COC(=O)CCc1ccc(OCC(O)CNC(C)C)cc1 (centres undefined) [esmolol]
inactive: inhibition of SARS-CoV-2 cytopathic effect ([3]; 1 nM) 0.17% | inhibition of SARS-CoV-2 cytopathic effect ([3]; 8.33 nM) 0.64% | inhibition of SARS-CoV-2 cytopathic effect ([3]; 100 nM) -0.39% | inhibition of SARS-CoV-2 cytopathic effect ([3]; 833.33 nM) 0.07% | inhibition of SARS-CoV-2 cytopathic effect ([3]; 10000 nM) -0.39%

Nc1sc2c(c1C(=O)c1ccc(Cl)cc1)CCCC2
inactive: inhibition of SARS-CoV-2 cytopathic effect ([3]; 1 nM) -0.5% | inhibition of SARS-CoV-2 cytopathic effect ([3]; 8.33 nM) 3.31% | inhibition of SARS-CoV-2 cytopathic effect ([3]; 100 nM) 0.38%

CNC(=O)CN1CCC(Oc2cc3c(Nc4cccc(Cl)c4F)ncnc3cc2OC)CC1
inactive: inhibition of SARS-CoV-2 cytopathic effect ([3]; 1 nM) -0.01% | inhibition of SARS-CoV-2 cytopathic effect ([3]; 8.33 nM) 0.66% | inhibition of SARS-CoV-2 cytopathic effect ([3]; 100 nM) -6.91% | inhibition of SARS-CoV-2 cytopathic effect ([3]; 833.33 nM) -7.8% | inhibition of SARS-CoV-2 cytopathic effect ([3]; 10000 nM) -13.6%

CC1(C)OC2(C)C(O)CC1CC2O (centres undefined) [epomediol]
inactive: inhibition of SARS-CoV-2 cytopathic effect ([3]; 1 nM) 7.71% | inhibition of SARS-CoV-2 cytopathic effect ([3]; 8.33 nM) 1.77% | inhibition of SARS-CoV-2 cytopathic effect ([3]; 100 nM) 4.4% | inhibition of SARS-CoV-2 cytopathic effect ([3]; 833.33 nM) 1.92% | inhibition of SARS-CoV-2 cytopathic effect ([3]; 10000 nM) 3.17%

COc1cccc(-c2ccc([C@@H](Oc3cc(-c4ccc(C[C@H](N)C(=O)O)cc4)nc(N)n3)C(F)(F)F)cc2)c1
inactive: inhibition of SARS-CoV-2 cytopathic effect ([3]; 1 nM) -4.34% | inhibition of SARS-CoV-2 cytopathic effect ([3]; 8.33 nM) -0.04% | inhibition of SARS-CoV-2 cytopathic effect ([3]; 100 nM) 1.61% | inhibition of SARS-CoV-2 cytopathic effect ([3]; 833.33 nM) 0.52% | inhibition of SARS-CoV-2 cytopathic effect ([3]; 10000 nM) -1.29%

C[C@H](CCC(=O)O)[C@H]1CC[C@H]2[C@@H]3[C@@H](O)C[C@@H]4C[C@H](O)CC[C@]4(C)[C@H]3CC[C@]12C [ursodiol] (10 µM)
-0.0233: morphology score [1]
inactive: SARS-CoV-2 infection rate [2] 106%

CCC1=C(C)CN(C(=O)NCCc2ccc(S(=O)(=O)NC(=O)N[C@H]3CC[C@H](C)CC3)cc2)C1=O [glimepiride]
inactive: inhibition of SARS-CoV-2 cytopathic effect ([3]; 1 nM) -3.26% | inhibition of SARS-CoV-2 cytopathic effect ([3]; 8.33 nM) -2.65% | inhibition of SARS-CoV-2 cytopathic effect ([3]; 100 nM) -2.4%

O=C(/C=C/c1cccc(S(=O)(=O)Nc2ccccc2)c1)NO [belinostat]
inactive: inhibition of SARS-CoV-2 cytopathic effect ([3]; 1 nM) -1.11% | inhibition of SARS-CoV-2 cytopathic effect ([3]; 8.33 nM) 0.41% | inhibition of SARS-CoV-2 cytopathic effect ([3]; 100 nM) -1.26% | inhibition of SARS-CoV-2 cytopathic effect ([3]; 833.33 nM) -13.7% | inhibition of SARS-CoV-2 cytopathic effect ([3]; 10000 nM) -27.1%

O=c1[nH]c([C@@H]2CCCN2)nc2c1oc1ccc(Cl)cc12
inactive: inhibition of SARS-CoV-2 cytopathic effect ([3]; 1 nM) -0.27% | inhibition of SARS-CoV-2 cytopathic effect ([3]; 8.33 nM) 0.12% | inhibition of SARS-CoV-2 cytopathic effect ([3]; 100 nM) 1.61% | inhibition of SARS-CoV-2 cytopathic effect ([3]; 833.33 nM) -0.54% | inhibition of SARS-CoV-2 cytopathic effect ([3]; 10000 nM) -2.54%

O=C(N[C@H]1CN2CCC1CC2)c1ccc2c(c1)OCCO2
inactive: inhibition of SARS-CoV-2 cytopathic effect ([3]; 1 nM) -2.13% | inhibition of SARS-CoV-2 cytopathic effect ([3]; 8.33 nM) -1.4% | inhibition of SARS-CoV-2 cytopathic effect ([3]; 100 nM) -0.74% | inhibition of SARS-CoV-2 cytopathic effect ([3]; 833.33 nM) -0.26% | inhibition of SARS-CoV-2 cytopathic effect ([3]; 10000 nM) -1.59%

COCCCOc1ccnc(C[S+]([O-])c2nc3ccccc3[nH]2)c1C (centres undefined) [rabeprazole]
inactive: inhibition of SARS-CoV-2 cytopathic effect ([3]; 1 nM) -0.56% | inhibition of SARS-CoV-2 cytopathic effect ([3]; 8.33 nM) -0.31% | inhibition of SARS-CoV-2 cytopathic effect ([3]; 100 nM) 2.14%

O=C(O)C1=CCCN(CCON=C(c2ccccc2)c2ccccc2)C1 (10 µM)
inactive: SARS-CoV-2 infection rate [2] 95%
0.0245: morphology score [1]

CN(Cc1ccc(C(C)(C)C)cc1)Cc1cccc2ccccc12 [butenafine]
inactive: inhibition of SARS-CoV-2 cytopathic effect ([3]; 1 nM) 0.43% | inhibition of SARS-CoV-2 cytopathic effect ([3]; 8.33 nM) 3.81% | inhibition of SARS-CoV-2 cytopathic effect ([3]; 100 nM) 0.84% | inhibition of SARS-CoV-2 cytopathic effect ([3]; 833.33 nM) 2.62% | inhibition of SARS-CoV-2 cytopathic effect ([3]; 10000 nM) 4.56%

Cc1cc(C)cc(C(=O)O[C@H]2C[C@H]3CC[C@@H](C2)N3C)c1 [tropanyl-3,5-dimethylbenzoate]
inactive: inhibition of SARS-CoV-2 cytopathic effect ([3]; 1 nM) -1.37% | inhibition of SARS-CoV-2 cytopathic effect ([3]; 8.33 nM) 1.19% | inhibition of SARS-CoV-2 cytopathic effect ([3]; 100 nM) 2.71% | inhibition of SARS-CoV-2 cytopathic effect ([3]; 833.33 nM) -1.34% | inhibition of SARS-CoV-2 cytopathic effect ([3]; 10000 nM) 1%

C[N+]1(C)[C@@H]2C[C@@H](OC(=O)[C@H](CO)c3ccccc3)C[C@H]1[C@@H]1O[C@@H]12 [methscopolamine]
inactive: inhibition of SARS-CoV-2 cytopathic effect ([3]; 1 nM) -1.29% | inhibition of SARS-CoV-2 cytopathic effect ([3]; 8.33 nM) -0.27% | inhibition of SARS-CoV-2 cytopathic effect ([3]; 100 nM) 1.56% | inhibition of SARS-CoV-2 cytopathic effect ([3]; 833.33 nM) 0.62% | inhibition of SARS-CoV-2 cytopathic effect ([3]; 10000 nM) 1.83%

COCCCN1CCC(NC(=O)c2cc(Cl)c(N)c3c2OCC3)CC1 [prucalopride] (10 µM)
0.0302: morphology score [1]
inactive: SARS-CoV-2 infection rate [2] 109%

Cc1c(N(C)C)c(=O)n(-c2ccccc2)n1C [amidopyrine]
inactive: inhibition of SARS-CoV-2 cytopathic effect ([3]; 1 nM) -14.8% | inhibition of SARS-CoV-2 cytopathic effect ([3]; 8.33 nM) -9.18% | inhibition of SARS-CoV-2 cytopathic effect ([3]; 100 nM) -12% | inhibition of SARS-CoV-2 cytopathic effect ([3]; 833.33 nM) -13.2% | inhibition of SARS-CoV-2 cytopathic effect ([3]; 10000 nM) -11.7%

Source: the supplement of paper PMC13380429
